The record followed here is PubChem BioAssay (NCI).

The panel holds about 79,000 compounds, 15% with a hit somewhere; the sample as a whole holds those more often. A number with no mark means an inactive call. No stated cut-off is given here; in the data, active means growth inhibition above about 70%; inactive means the rest.

A short description of the test: NCI Yeast Anticancer Drug Screen. Data for the cln2 rad14 strain (AID 165).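 Further: 0% = growth equal to vehicle treated cultures.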 The conditions noted are these: S. cerevisiae cln2 rad14 strain, at 50.0 µM, hits give high values. How it is done: Growth inhibition of yeast strains with defined genetic alterations is measured as a screen for potential anti-cancer activity. Selected strains with alterations in DNA damage repair or cell cycle control were exposed to compounds and growth inhibition was measured relative to vehicle treated controls. The strain used in this assay is cln2 rad14
As for `c1ccc(Nc2ccccn2)nc1`, the growth inhibition is -87.8%.

As for `Cc1onc(-c2c(F)cccc2Cl)c1-c1ncc(-c2ccc(Br)cc2)o1`, the growth inhibition was 9.45%.

`Cc1ccccc1CC(N)C(=O)O` (stereo not given): the growth inhibition is -15.2%.

As to `Nc1ccccc1SC1CC(=O)N(c2ccc(Cl)c(Cl)c2)C1=O` (stereo not given), the growth inhibition is -15.9%.

Turning to `Nc1cccc2cccc(O)c12`, the growth inhibition is -10.8%.

For `Nc1c(Br)cc(O)c2c1C(=O)c1ccccc1C2=O`, the growth inhibition was 7%.

On to `Nc1ncnc(Nc2ccc(C(F)(F)F)cc2)n1`, for which the growth inhibition is 13.2%.

Regarding `CCOC(=O)C(=O)CC(=O)c1ccccc1`, the growth inhibition is -26.4%.

Take `COc1cc2c(c(OC)c1OC)-c1ccc(SC)c(=O)cc1[C@@H](NC1OC(CO)C(O)C(O)C1O)CC2` (stereo not given in full): the growth inhibition is 6.2%.

Regarding `NS(=O)(=O)c1cc(=O)[nH]c(=O)[nH]1`, the growth inhibition is -4%.

Regarding `CCCCCC#CC(=O)O`, the growth inhibition is 17.9%.

With `O=C1C=CC(=O)C2=C1CCCC2`, the growth inhibition was -9.75%.

With `Cc1ccc(C2CCCCC2)cc1Br`, the growth inhibition was 3.15%.

For the compound `OCC(O)COc1ccc(Cl)cc1Cl` (stereo not given), the growth inhibition was 8.85%.

`Cc1c(-c2ccc(C3CCCCC3)cc2)nc2ccc(F)cc2c1C(=O)O`: the growth inhibition was 5.3%.

For `O=C1C=Cc2ccccc2/C1=C/c1[nH]c(=O)[nH]c1O`, the growth inhibition is 3.2%.

Turning to `CS(=O)(=O)c1ccc(/C=C\C(=O)O)cc1`, the growth inhibition was -8.4%.

On to `CCc1ccccc1C(=O)N(CC)CC`, for which the growth inhibition is 32%.

On to `CC(=O)NCNC(C)=O`, for which the growth inhibition is -75.1%.

As to `CCOc1ccc2c(c1)c(C)cc(C)[n+]2CC`, the growth inhibition was -7.9%.

For `CSc1cnc2ccccc2n1`, the growth inhibition is 13.1%.

In the case of `O=C(NCCc1ccccc1)/C(=C\c1ccc(Cl)cc1Cl)NC(=O)c1ccccc1`, the growth inhibition was -5.95%.

As to `CCOC(=O)c1ccc(Nc2sc(C(=O)c3ccc(Br)cc3)c(N)c2C#N)cc1`, the growth inhibition is 20.3%.

Take `CC(=O)C1C(=O)C(=O)N(c2cccc([N+](=O)[O-])c2)C1=O` (stereo not given): the growth inhibition was -9.3%.

Turning to `Cc1ccc[n+](CCC(N)=O)c1`, the growth inhibition was 1.2%.

On to `Oc1cccc(CNC2CCCCC2)c1`, for which the growth inhibition was 10.2%.

As to `O=C(O)c1ccccc1Cc1ccc2c(c1)CCCC2`, the growth inhibition is -28.9%.

As for `COc1cccc(C(=O)O)c1OC`, the growth inhibition was 3.75%.

In the case of `Cc1cc2c3ccc(C)[n+](C)c3ccc2n1C`, the growth inhibition was -66.6%.

For `COC1OC(CO)C(OC)C(O)C1O` (stereo not given), the growth inhibition is -6.7%.

In the case of `O=S(=O)(c1ccc(NC(=S)NCc2cccnc2)cc1)N1CCCCC1`, the growth inhibition is 1.8%.

Take `O=C(O)c1ccc([N+](=O)[O-])cc1S(=O)(=O)O`: the growth inhibition was -22.9%.

Take `CNc1ccccc1C(N)=O`: the growth inhibition was 11.7%.

On to `C/C(O)=C(/C=N/C(=S)Nc1ccccc1)C(=O)Nc1ccccc1C`, for which the growth inhibition was -4.5%.

With `CCN(CC)CCN1CNC(=S)NC1`, the growth inhibition is -1.8%.

On to `O=c1cc(Cl)nc2ccccn12`, for which the growth inhibition was -52.3%.

Turning to `Clc1ccc(-c2noc(/C=C\c3ccccc3)n2)cc1`, the growth inhibition was 12.1%.

Consider `Cc1ccc(Cc2ccc(C)cc2)cc1`, for which the growth inhibition was 3%.

As to `Cc1cc(Nc2ccc3c(c2)OCO3)c2cc3c(cc2n1)OCO3`, the growth inhibition is 3.8%.

`C#CCSc1nnnn1-c1ccccc1`: the growth inhibition is 19.4%.
